Inconclusive results are not listed. Values without a mark were called inactive. Active and inactive are the calls of the source. The call rests on the fitted dose curve; in most records, active means well fitted activation curve with a large enough effect in the repeat runs; inconclusive means weak or mixed curves, or effect the other way; inactive means no such curve, though single readings can be large or run the other way.
Assay: qHTS assay to identify small molecule agonists of the retinoic acid receptor (RAR) signaling pathway (AID 1159553)
Conditions: C3RL4 RARE luciferase reporter, agonist, 6 h; series mostly up to 73.3 µM; activation: at the top concentration
Text: National Center for Advancing Translational Sciences [NCATS] NIH Chemical Genomics Center [NCGC] U.S. Environmental Protection Agency [EPA] National Institutes of Environmental Health Sciences [NIEHS] National Toxicology Program [NTP] Assay overview: All-trans Retinoic acid (atRA) is the potent natural metabolite of retinol and plays an important role in normal embryonic development and maintenance of cellular phenotype in adult animals. atRA is the activating ligand for the retinoic acid receptors (RARs) which form heterodimers with retinoid X receptors (RXRs) on the retinoic acid response element (RARE). Through activation of the RAR/RXRs nuclear receptors, atRA regulates the transcription of a large number of protein-coding genes and regulatory RNAs. Intracellular levels of atRA are controlled by the retinol signaling pathway (RSP) that regulates the biosynthesis and catabolism of atRA to maintain physiological levels. Chemicals that interfere with the RSP can cause abnormal intracellular levels of atRA and therefore are potential developmental toxicants. To assess compounds for the potential adverse effect on embryonic development through interfering with retinol signaling, a cell-based RARE luciferase reporter gene assay was used. C3RL4 cell line (OARSA/CFSAN/FDA, Laurel, MD) was used to screen Tox21 10K compound library for identifying activators of the RSP.
Assay Protocol Summary: C3RL4 cells were seeded at 1,000/well in 5 uL of assay medium into white solid 1,536-well tissue culture plates (Greiner Bio-One North America Inc. Monroe, NC) using a Multidrop Combi (Thermo Scientific, Waltham, MA) dispenser. After incubation at 37 C and 5% CO2 for an overnight, 23 nL of compounds dissolved in DMSO, positive control or DMSO only were transferred by a Pintool station (Kalypsys, San Diego, CA). After 6 hr incubation at 37 C and 5% CO2, 5 uL of Amplite Luciferase reagent (AAT Bioquest Inc. Sunnyvale, CA) was added to each assay plate using a Flying Reagent Dispenser (FRD) (Aurora Discovery, San Diego, CA). Luminescence was quantified on a ViewLux plate reader (PerkinElmer, Waltham, MA) after 30 min incubation at room temperature.
On the % scale 0 is the no-effect control and ±100 the full control effect; potency means the concentration at half of the fitted maximal effect.

SMILES	activation	Potency
ClCCCCBr	-4.3% [at 94.8 µM]	
O=Cc1ccc(Cl)cc1Cl	0.0417% [at 94.8 µM]	
O=C(CBr)OCc1ccccc1	-5.4%	
COCCOCCO	-15.2%	
OCCCBr	9.78%	
CCCC(Cn1cncn1)c1ccc(Cl)cc1Cl (stereo not given)	-3.36%	
O=NN1CCCCCC1	-1.72%	
CC(=O)NC1CCSC1=O (stereo not given)	-3.34%	
COC(=O)c1cncn1C(C)c1ccccc1 (stereo not given)	0.604%	
CCC(Cl)CCl (stereo not given)	0.0715% [at 94.8 µM]	
C=CCN1CC[C@]23c4c5ccc(O)c4O[C@H]2C(=O)CC[C@@]3(O)[C@H]1C5	-0.239%	
CC(=O)C(C)(C)C	-0.237% [at 94.8 µM]	
NNC(=O)c1cccnc1		30.7 µM (active)
CCCN(CC1CC1)c1c([N+](=O)[O-])cc(C(F)(F)F)cc1[N+](=O)[O-]	-5.35%	
O=C(Nc1ccccc1)Nc1cnns1	14.4%	
CCCCN=C=O	-0.798%	
CCOP(O)OCC	7.91%	
ClCc1ccccc1	0.792%	
C=CC(=O)NCNC(=O)C=C	0.738%	
CCCCc1c(C)nc(NCC)nc1OS(=O)(=O)N(C)C	-5.61%	

SMILES	activation	Potency
c1ccc(C2CC2)c(OCC2=NCCN2)c1	-2.54%	
COC(N)=O	-2.37%	
CCCCCCCCOC(=O)c1ccc(C(=O)OCCCCCCCC)c(C(=O)OCCCCCCCC)c1	-3.59% [at 94.8 µM]	
O=C(C(Cl)(Cl)Cl)C(Cl)(Cl)Cl	0.212% [at 94.8 µM]	
CC1C(=O)C[C@]2(C(C)C)C[C@H]12 (stereo not given in full)	9.01%	
Cc1ccc(N)cc1C		69.1 µM (active)
C(=NC1CCCCC1)=NC1CCCCC1	34.4%	
NC(=O)CI	-0.325% [at 94.8 µM]	
CCCCCCC#N	0.873%	
N#Cc1cc(I)c(O)c(I)c1	-10.4%	
CN(C)c1ccc(N(C)C)cc1		12.2 µM (active)
O=C1c2ccccc2C(=O)C1C(=O)C(c1ccccc1)c1ccccc1	0.598%	
Oc1ccc(Cl)c(Cl)c1Cl	-6.34% [at 94.8 µM]	
CCN(C)N=O	-0.455%	
CC(C)N(CCC(C(N)=O)(c1ccccc1)c1ccccn1)C(C)C (stereo not given)	2.16%	
CCOP(=S)(OCC)Oc1cc(Cl)c(Br)cc1Cl	-11.7%	
CCCCCCCCCC(=O)O[C@H]1CC[C@H]2[C@@H]3CCC4=CC(=O)CC[C@@H]4[C@H]3CC[C@]12C	0.285%	
CCc1ccc(C(=O)NN(C(=O)c2cc(C)cc(C)c2)C(C)(C)C)cc1	-7.15%	
N#Cc1ccc(Cl)cc1	-0.765%	
Brc1ccccc1	0.405%	

From PubChem BioAssay (Tox21)
